The whole screen tested about 320,000 compounds, of which about 1,300 (0.41%) were called active. Not shown: some 3% with an inconclusive outcome. No rule for the calls is given here. The list is a sample of the results. Potency and affinity values are given separately.
Assay: growth inhibition of non-replicating M. tuberculosis (AID 488890);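 also: plate controls were DMSO cells for no effect and high antibiotic wells for full effect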
Conditions: Mycobacterium tuberculosis non-replicating, at 25 µM, stronger effect = higher value
Molecule `Cc1cc(C(=O)CCC(=O)Nc2ncccc2C)c(C)s1` has an inhibition of 25.8%. With `CS(=O)(=O)N1CCc2cc(S(=O)(=O)Nc3ccc4c(c3)OCCO4)ccc21` the inhibition was 5.57%. `CCOc1ccc(C(=O)Nc2nnn(CC)n2)cc1` gave an inhibition of -19.1%. For `Cc1cccc(OCC(=O)Nc2nnn(C)n2)c1C`, the inhibition was 7.29%. `CCn1nnc(NC(=O)COc2ccc([N+](=O)[O-])cc2)n1` showed an inhibition of 15.6%. Work on `Cc1ccc(OCC(=O)Nc2nnn(C)n2)c(C)c1` yielded an inhibition of -10.8%. `NC(N)=NS(=O)(=O)c1ccc(NC(=S)NC(=O)c2ccc(Br)cc2)cc1` showed an inhibition of 2.25%. With `CN(C)CCC#CC1(O)c2ccccc2-c2ccccc21` the inhibition was -5.2%. With `CCc1ccc(CNC(=O)c2ccc3nc(C4CCCCC4)oc3c2)nc1` the inhibition was 56.5%. With `O=C1c2ccccc2C(=O)N1CC#CCN1CCN(C(c2ccccc2)c2ccccc2)CC1` the inhibition was -1.98%. `c1ccc(-c2noc(C3CCCCC3)n2)nc1` showed an inhibition of 18.3%. `c1ccc(-c2noc(CC3CCCCC3)n2)cc1` gave an inhibition of 69.6%. Molecule `c1ccc(CCc2nc(-c3cccnc3)no2)cc1` has an inhibition of 20%. `c1ccc(Cc2nc(-c3ccccn3)no2)cc1` showed an inhibition of 16.8%. `CC(=O)CC1=NC(C)(C)Cc2ccccc21` gave an inhibition of 0.57%. `c1ccc(CNc2ccc3ccccc3n2)nc1` gave an inhibition of 21.1%. Work on `COc1cc2c(cc1NC(=O)COC(=O)C1CC(=O)N(Cc3ccco3)C1)oc1ccccc12` (stereo unspecified) yielded an inhibition of 6.37%. With `Cc1ccc(-n2c(-c3ccncc3)nnc2-c2cccs2)cc1` the inhibition was -0.27%. In the case of `COc1ccccc1N1CCN(C(=O)c2ccc(Br)s2)CC1`, the inhibition is reported as 70.2%. Work on `O=C(c1ccc([N+](=O)[O-])s1)N1CCN(c2ccccc2)CC1` yielded an inhibition of -13.2%. With `COc1ccccc1N1CCN(C(=O)c2cc(C(=O)N3CCN(c4ccccc4OC)CC3)cc([N+](=O)[O-])c2)CC1` the inhibition was 12.5%. Molecule `O=C(c1cccc([N+](=O)[O-])c1)N1CCN(c2cccc(Cl)c2)CC1` has an inhibition of 38.1%. `NC(=O)CCn1ccc2ccccc21` gave an inhibition of 2.82%. `Cc1cc(C)n(C(=O)c2ccc(C)c(S(=O)(=O)N3CCCCC3)c2)n1` showed an inhibition of -9.14%. `Cc1ccc(C(C)C)cc1OCC(=O)NNC(=O)Nc1ccccc1` gave an inhibition of -5.51%. With `COc1ccc(C(=O)NNC(=O)C(=O)Nc2ccc(C)c(Cl)c2)cc1` the inhibition was 73%. `Cc1cc(NC(=O)c2ccccc2C)ccc1NC(=O)c1ccccc1Cl` gave an inhibition of -10.5%. `Cc1c(Cl)cccc1NC(=O)CCC(=O)NNC(=O)c1ccccc1Cl` gave an inhibition of 3.92%. With `Cc1c(Cl)cccc1NC(=O)CNC(=O)c1ccccc1F` the inhibition was 17.3%. Work on `Cc1ccc(S(=O)(=O)NCC(=O)NCC(=O)OCc2c(F)cccc2Cl)cc1` yielded an inhibition of -16.7%. `COC(=O)c1c(NC(=O)c2cccc([N+](=O)[O-])c2)sc(C(N)=O)c1C` gave an inhibition of 51.4%. `COc1cc(/C=N/NC(=O)c2ccc(N)cc2)ccc1OC(=O)c1cccc(C)c1` showed an inhibition of 35.7%. Work on `CCN(C(=O)COC(=O)c1cc2ccccc2cc1O)C1CCS(=O)(=O)C1` (stereo unspecified) yielded an inhibition of 9.53%. Work on `CC(C)CC(NC(N)=O)C(=O)Nc1ccc(Cl)c(Cl)c1` (stereo unspecified) yielded an inhibition of 13.8%. `CCNC(=O)/N=C1/NC(=O)C(C(C)C)O1` (stereo unspecified) showed an inhibition of 0.48%. With `CC(C)(C)NC(=O)Cn1cc(C(=O)c2ccccc2F)c2ccccc21` the inhibition was 0.38%. For `CCCCOc1ccc(-c2nc(/C=N/c3nccs3)c(O)o2)cc1`, the inhibition was 62.2%. Work on `CN=Cc1nc(-c2ccccc2)oc1O` yielded an inhibition of 10.9%. With `O=C(O)CN(Cc1ccccc1)S(=O)(=O)c1ccc2c(c1)OCCO2` the inhibition was -8.61%. Work on `CC1CN(C(=O)c2ccc(COc3ccc(C(C)C)cc3)o2)CC(C)O1` (stereo unspecified) yielded an inhibition of 54.3%. For `COc1ccc(NC(C)=O)cc1NC(=O)CSc1nnc(-c2ccc(F)cc2)n1N`, the inhibition was -6.88%. With `O=[N+]([O-])c1ccc(NC(=S)N2CCc3ccccc3C2)cc1` the inhibition was -1.08%. Work on `CC[n+]1c(/C=C(\C)SC)sc2ccccc21` yielded an inhibition of 0.12%. For `CC[n+]1c(/C=C(/C)SC)sc2ccccc21`, the inhibition was 67%. For `CCn1c(N2CCN(C(=S)NCCc3ccccc3)CC2)nc2ccccc21`, the inhibition was 63.9%. In the case of `Cc1[nH]c2ccc(OC(F)(F)F)cc2c1CCNCc1cccc([N+](=O)[O-])c1`, the inhibition is reported as 77.6%. For `COc1ccc2[nH]c(C)c(CCNCc3cn(C)c4ccccc34)c2c1`, the inhibition was 60.3%. In the case of `CC1=C(CCN2CCN(C(C)C)C(CCO)C2)C(C)(C)CCC1` (stereo unspecified), the inhibition is reported as 12.7%. `CC1=C(CCN2CCN(C3CCCC3)C(CCO)C2)C(C)(C)CCC1` (stereo unspecified) gave an inhibition of 54.5%. With `CCOc1ccccc1NC(=S)N1CCC(c2nc3ccccc3o2)CC1` the inhibition was 29.4%. Molecule `COc1ccc(NC(=O)Cn2nnc(C(=O)NCc3ccco3)c2N)cc1` has an inhibition of -3.46%. `CCCC1(CCC)NC(=O)NC1=O` showed an inhibition of 36.8%. In the case of `O=C(CCc1ccccc1)NCc1ccncc1`, the inhibition is reported as 7.15%. `Cc1nc(Nc2ccc(S(N)(=O)=O)cc2)oc1C` showed an inhibition of 71.4%. Work on `CSc1ccc(C(=O)C2CCCN(C(=O)c3ccc4c(c3)OCO4)C2)cc1` (stereo unspecified) yielded an inhibition of 71.2%. In the case of `CSc1ccc(C(=O)C2CCCN(C(=O)c3nonc3C)C2)cc1` (stereo unspecified), the inhibition is reported as 62.8%. `C=CCN(CC=C)C(=O)C1CC(=O)N(c2ccc(Br)cc2)C1` (stereo unspecified) showed an inhibition of 0.89%. With `O=c1cc(NS(=O)(=O)c2ccccc2)nc(SCc2c(Cl)cccc2Cl)[nH]1` the inhibition was -0.92%. `O=C(NNc1cccc(Cl)n1)Nc1ccc(F)cc1` showed an inhibition of 9.17%. Molecule `CCCCC(=O)N(CCOC)c1nnc(-c2ccc(OC)cc2)s1` has an inhibition of 11.8%. With `CCC(=O)N1c2ccc(S(=O)(=O)N3CCN(CC)CC3)cc2CC1C` (stereo unspecified) the inhibition was -2.95%. In the case of `Cc1nc2c(=O)oc3ccccc3c2n1-c1ccccc1`, the inhibition is reported as 66.8%. `Cn1c(C(F)(F)F)nc2c(=O)oc3ccccc3c21` gave an inhibition of 71.2%. `Cc1cc(Cl)c2oc(C(=O)N3CCN(c4cccc(C)n4)CC3)c(C)c2c1` gave an inhibition of 22.3%. `CCOC(=O)N1CCC(=NNC(=O)c2cc3ccccc3cc2O)CC1` gave an inhibition of 31.9%. `O=C(NN=C1CCCC1)c1ccccc1O` gave an inhibition of 8.13%. With `Cc1ccc(Cn2c(=N)n(CC(O)c3ccco3)c3ccccc32)cc1` (stereo unspecified) the inhibition was 18.9%. Molecule `N=c1n(Cc2ccccc2)c2ccccc2n1CC(O)c1ccco1` (stereo unspecified) has an inhibition of 2.91%. In the case of `CC1CCC/C(=C\Nc2ccc(C(=O)O)cc2)C1=O` (stereo unspecified), the inhibition is reported as -12.5%. In the case of `CC1CCC/C(=C\Nc2ccc(O)cc2)C1=O` (stereo unspecified), the inhibition is reported as 13.7%. `O=C1c2cccc(OCC(=O)N3CCCc4ccccc43)c2CCN1Cc1cccnc1` showed an inhibition of 15.4%. Work on `O=C(NC1CCCCC1)c1cc(-c2cccs2)on1` yielded an inhibition of 43.1%. Molecule `O=C(NC1CCCC1)c1cc(-c2ccccc2O)on1` has an inhibition of 4.68%. Work on `CN(Cc1cccs1)C(=O)COC(=O)CNC(N)=O` yielded an inhibition of 2.55%. `O=C(c1ccccc1)c1cncc(Br)c1` showed an inhibition of 19%. `CCc1ccc(C(=O)c2cncc(Br)c2)cc1` gave an inhibition of 70%. `Cc1ccc(C)n1-c1ccc(N2CCOCC2)c([N+](=O)[O-])c1` showed an inhibition of -3.61%. Work on `Cc1nn(C)c(C)c1NC(=S)Nc1ccc(S(=O)(=O)Nc2ncccn2)cc1` yielded an inhibition of -12.7%. For `CCC/C=C(\CCC)C(NC(=O)CCc1ccccc1)c1ccc(C(F)(F)F)cc1` (stereo unspecified), the inhibition was -8.64%. `Cc1cc(C(c2ccc(O)cc2)c2cc(C)c(O)cc2C)c(C)cc1O` showed an inhibition of 19.6%. For `Cc1ccc(O)c(C)c1`, the inhibition was -0.5%. For `CN(C)CCCn1c(-c2ccccc2)nc(=S)c2c1CCCC2`, the inhibition was 3.62%. With `CN(C)CCN1C(=O)C2C(C(=O)Nc3cc(Cl)cc(Cl)c3)C3C=CC2(O3)C1C(=O)NC1CCCCC1` (stereo unspecified) the inhibition was 5.38%. In the case of `COc1ccc(OCCCC(=O)OCC(=O)Nc2nnc(-c3ccccc3)o2)cc1`, the inhibition is reported as 24.6%. `CC(C)c1ccc(OCC(=O)NCCO)cc1` showed an inhibition of -10.9%. Work on `Cc1ccc(CN2CCN(c3ccccc3Cl)CC2)o1` yielded an inhibition of -0.79%. With `Cc1cccc(N2CCN(Cc3ccoc3)CC2)c1C` the inhibition was 11.8%. `Clc1ccccc1N1CCN(Cc2ccc(Br)o2)CC1` showed an inhibition of 19.6%. Molecule `Cc1cccc(N2CCN(Cc3ccc(Br)o3)CC2)c1C` has an inhibition of 51.8%. In the case of `Cc1ccccc1N1CCN(Cc2cc3c(cc2[N+](=O)[O-])OCO3)CC1`, the inhibition is reported as 45.5%. With `Cc1ccccc1N1CCN(Cc2ccc(Br)o2)CC1` the inhibition was 35.5%. Work on `CCOc1ccc(N=C2SCC(=O)N2CC)cc1` yielded an inhibition of 25.3%. With `O=C(Nc1cccc([N+](=O)[O-])c1)NC1CCS(=O)(=O)C1` (stereo unspecified) the inhibition was -1.42%. Molecule `CSc1ccccc1NC(=O)CN(C)CC(=O)Nc1c(F)cccc1F` has an inhibition of 6.62%. Molecule `O=C1c2cccc3cccc(c23)C(=O)N1CCCc1n[nH]c(=S)n1-c1ccccc1` has an inhibition of -14.7%. `C=CCN(C)NC(=O)Nc1ccccc1` showed an inhibition of 6.98%. In the case of `Cc1c(NC(=O)CCCCCN2C(=O)c3ccccc3C2=O)c(=O)n(-c2ccccc2)n1C`, the inhibition is reported as -3.66%. `COc1cc(C(=O)N2CCC(NC(=O)C(Cc3ccccc3C)NC(C)=O)CC2)cc(OC)c1OC` (stereo unspecified) showed an inhibition of 3.5%. Work on `Cc1c(Br)c([N+](=O)[O-])nn1CC(=O)c1ccccc1` yielded an inhibition of -6.01%. In the case of `Cc1nc([N+](=O)[O-])c(Br)n1CC(=O)c1cccc([N+](=O)[O-])c1`, the inhibition is reported as 68.4%. Work on `Cc1nc([N+](=O)[O-])cn1CC(=O)c1ccc(Cl)cc1` yielded an inhibition of -12.5%. For `COC(=O)Cn1c(C)nc([N+](=O)[O-])c1Br`, the inhibition was -5.82%. For `COc1ccc(OC)c(C(c2nnnn2CC2CCCO2)N2CCN(C)CC2)c1` (stereo unspecified), the inhibition was 9.88%. `COc1ccc(F)cc1S(=O)(=O)Nc1ccncc1` gave an inhibition of 10.8%. For `N/C(COc1ncn(-c2ccccc2)n1)=N\S(=O)(=O)c1ccccc1`, the inhibition was 20.4%. `CCOC(=O)C1CCCN(Cc2nc(N)nc(Nc3ccccc3)n2)C1` (stereo unspecified) showed an inhibition of 42%. `O=C(NC1CCCC1)c1nc2c(nnn2Cc2ccccc2Cl)c(=O)[nH]1` showed an inhibition of 79.4%. In the case of `O=C(NC1CC1)c1nc2c(nnn2Cc2ccccc2Cl)c(=O)[nH]1`, the inhibition is reported as 17.4%. `Cn1c(CCc2ccccc2)nnc1SCC(=O)N1CCCC1` gave an inhibition of -11.6%. Work on `O=C1NC2(CCCCC2)N=C1c1ccccc1` yielded an inhibition of -21.1%. With `N#CC(C#N)=c1ccc2c(c1)N1C(c3ccccc3)=CC(c3ccccc3)C3CCCCC31N=2` (stereo unspecified) the inhibition was -0.07%. `CCOc1ccc(OCC(O)CNC2CCN(Cc3ccccc3)CC2)cc1` (stereo unspecified) gave an inhibition of 35%. `CC(C)(c1ccccc1)c1ccc(OCC(O)CN2CCCC2)cc1` (stereo unspecified) gave an inhibition of 50%. For `CC(C)(C)c1ccc(-n2ncc3c2CCCC3NC(=O)CN2CCOC2=O)cc1` (stereo unspecified), the inhibition was 10.9%. `COC(=O)Nc1ccc(S(=O)(=O)N2c3ccccc3CCC2C)cc1` (stereo unspecified) gave an inhibition of 47.6%. Molecule `Cc1ccc(S(=O)(=O)N2CCC(C(=O)OC(C)C(=O)N(C)c3ccccc3)CC2)cc1C` (stereo unspecified) has an inhibition of 36%.
